Holding throughout (experiment): NCI-60 one-dose screen, 48 h (100 = growth as untreated, 0 = no growth, -100 = all killed)
The test system of test [1] is NCI-H23 lung. The settings on record: 10 µM unless noted.
Test [2] relates to NCI-H226 lung. The settings on record: 10 µM unless noted.
In test [3] the test system is NCI-H322M lung. The settings on record: 10 µM unless noted.
For test [4], the system named is HOP-62 NSCLC. To be noted: 10 µM unless noted.
Test [5] has as its system NCI-H460 lung. The settings on record: 10 µM unless noted.
The test system of test [6] is HOP-92 NSCLC. The settings on record: 10 µM.
Test [7] deals with A549/ATCC NSCLC. To be noted: 10 µM unless noted.
Test [8] concerns 786-0 renal. To be noted: 10 µM unless noted.
In test [9] the test system is COLO 205 colon. To be noted: 10 µM unless noted.
In test [10] the test system is DU-145 prostate. To be noted: 10 µM unless noted.
For test [11], the system named is K-562 leukemia. The settings on record: 10 µM unless noted.
The test system of test [12] is MALME-3M melanoma. To be noted: 10 µM unless noted.
Test [13] has as its system MDA-MB-231 breast. To be noted: 10 µM unless noted.
Test [14] relates to RXF 393 renal. The settings on record: 10 µM unless noted.
The subject of test [15] is SF-268 CNS. To be noted: 10 µM unless noted.
In test [16] the test system is SF-295 CNS. The settings on record: 10 µM unless noted.
Test [17] has as its system SF-539 CNS. The settings on record: 10 µM unless noted.
Test [18] relates to UACC-257 melanoma. To be noted: 10 µM unless noted.
In test [19] the test system is M14 melanoma. To be noted: 10 µM unless noted.
The subject of test [20] is NCI-H522 lung. To be noted: 10 µM unless noted.

Molecules are shown by their SMILES. Compounds without any hit were thinned out: in the full panel of roughly 83,000, 20% have a hit.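 Compound tested at a single concentration for 48 hours in 96-well plates; a percent growth value below 10 was scored as active.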 Values without a mark were called inactive. The source made the active and inactive calls.

Turning to `CC(=O)Nc1cccc(Nc2nc(N[C@@H](C)c3ccccc3)c3ccccc3n2)c1`, the growth in [1] was 20.6%; in [2] it was 6.42% (active); in [3], 53.7%; in test [4] it was 33.9%; in test [5], 2.67% (active); in test [6], 13.1%. Moreover, the growth in test [7] was 19.9%; in test [8] it was 3.67% (active); in test [9], -12.3% (active); in test [10], 11.4%; in test [11], -19% (active); in test [12], 47%. Moreover, the growth was -22.1% (active) in test [13]; -48.3% (active) in [14]; 27.3% in test [15]; 8.33% (active) in [16]; -44% (active) in [17]; 55.3% in test [18]. Also, the growth in [19] was -10.7% (active).
With `O=c1c2ccccc2nc(COc2ccccc2)n1NS(=O)(=O)c1ccc(Cl)cc1`, the growth in test [1] was 82.8%; in test [2], 83%; in [3], 82.9%; in test [4], 75%; in test [5], 96.1%; in test [20], 69.4%. Besides, the growth in test [7] is 86%; in test [8], 107%; in test [9], 95%; in [10] it was 100%; in test [11] it was 47.3%; in test [12], 82.1%. Moreover, the growth is 67.4% in [13]; 97% in test [14]; 88.6% in [15]; 97.2% in test [16]; 86.9% in test [17]; 91.2% in [18].
With `Nc1ncc(-c2ccc3ncnc(N4CCc5cc(F)c(Cl)cc54)c3c2)cn1`, the growth is 31.7% in test [1]; 20.7% in [2]; 23% in test [3]; 19.6% in [4]; 23% in [5]; -10.9% (active) in test [6]. For the same molecule, the growth was 10.4% in test [7]; 3.19% (active) in test [8]; 10.8% in [10]; 34.6% in [11]; 33.6% in test [12]; 0.108% (active) in test [13]. The growth in [14] is -47.5% (active); in test [15] it was 16.9%; in test [16] it was 13.2%; in test [17] it was 8.74% (active); in [18], 50.6%; in test [19], 33.8%.
Consider `CC1(C)CC[C@]2(C(=O)N3CCOCC3)CC[C@]3(C)C(=CC[C@@H]4[C@@]5(C)C/C(=C/c6ccco6)C(=O)C(C)(C)[C@@H]5CC[C@]43C)[C@@H]2C1`, for which the growth in test [1] was 86.6%; in [2], 69%; in test [3] it was 102%; in [4] it was 87%; in [5], 98.5%; in [6] it was 77.8%. The growth is 87.8% in [7]; 79.5% in [8]; 108% in [9]; 73.2% in [10]; 64.2% in test [11]; 97.4% in [12]. The growth in test [13] is 85.5%; in test [14] it was -3.24% (active); in [15], 63.1%; in test [16], 95.3%; in test [17], 86.5%; in [18], 94.5%. In addition, the growth in [19] is 101%.
Regarding `Cc1ccc(C(=O)NN2C(=O)/C(=C/C=C/c3ccco3)SC2=S)cc1`, the growth in test [1] is 96.7%; in [2], 96.1%; in [3], 85.4%; in [4] it was 105%; in test [5], 88.3%; in [20], 83.5%. Besides, the growth in test [7] was 82.4%; in [8] it was 106%; in [9], 126%; in test [10] it was 103%; in test [11], 49.3%; in test [12] it was 93.9%. For the same molecule, the growth was 96.7% in test [13]; 131% in test [14]; 96.9% in [15]; 102% in test [16]; 93.4% in [17]; 91% in test [18].
Regarding `Nn1c(N/N=C/c2nc3ccccc3s2)n[nH]c1=S`, the growth was 91.8% in test [1]; 104% in test [2]; 109% in test [3]; 74.8% in test [4]; 110% in test [5]; 98.7% in test [6]. The growth in [7] is 95.3%; in test [8] it was 96.1%; in test [9] it was 115%; in test [10], 97.5%; in test [11], 108%; in test [12], 109%. Besides, the growth in test [13] was 88.2%; in test [14], 83.9%; in test [15] it was 93.2%; in [16] it was 105%; in test [17], 103%; in [18], 109%. Besides, the growth in test [19] was 111%.
Take `CC1(C)CC[C@]2(C(=O)N3CCOCC3)CC[C@]3(C)C(=CC[C@@H]4[C@@]5(C)C/C(=C/c6ccccn6)C(=O)C(C)(C)[C@@H]5CC[C@]43C)[C@@H]2C1`: the growth was 60.2% in test [1]; 76.2% in [2]; 103% in test [3]; 78.5% in test [4]; 54.9% in test [5]; 51.1% in test [6]. Moreover, the growth in test [7] was 54.5%; in test [8], 64.4%; in test [9], 74.2%; in test [10] it was 62.3%; in test [11] it was 34.5%; in test [12], 88.7%. The growth in test [13] is 55.2%; in [14], 3.83% (active); in test [15] it was 59.6%; in test [16] it was 75.1%; in test [17], 94%; in [18], 59.6%. Further, the growth in test [19] was 77.9%.
In the case of `O=C(CSc1nc2ccccc2c(=O)n1-c1ccccc1)Nc1cccc(C(=O)/C=C/c2ccccc2)c1`, the growth in [1] was 102%; in test [2], 83.1%; in test [3], 102%; in [4], 99%; in [5] it was 91.6%; in test [20], 92%. The growth in test [7] was 80.1%; in test [8], 98.5%; in [9], 106%; in test [10], 94.8%; in test [11], 70.1%; in test [12] it was 101%. The growth in [13] was 94.3%; in test [14], 83.1%; in test [15] it was 94.8%; in test [16], 98%; in [17], 98.8%; in test [18], 99.8%.

The record behind these values is PubChem BioAssay (NCI).
